HUVEC tox IL1B: HUVEC cytotoxicity counter-screen, IL-1B stimulated; HUVEC cell count loss, Hoechst imaging; cell count reduction, % at 2 µM; 94,000 tested, 0.41% active; AID 845;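 active = cell count reduction more than 3 SD above the screen-wide mean, cut at about 70% in these data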;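 also: normalized per plate to untreated control cells as the no-loss baseline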
IL1B NFkB pot: enhances IL-1B driven NFkB nuclear translocation. HUVEC IL-1B NFkB p65 nuclear translocation imaging. activation, % at 2 µM. 94,000 tested, 0.3% active;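 active = activation above 40%, about the mean plus 3 SD, also judged a hit on visual image review; inconclusive = activation above 40% but not a hit on visual review; inactive = activation not above 40% and no visual hit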;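 also: percent activation is computed from the nuclear over cytoplasmic p65 intensity ratio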
NFkB transloc inh: blocks IL-1B driven NFkB nuclear translocation in HUVEC cells | inhibition, % at 2 µM | 94,000 tested, 0.43% active | HUVEC IL-1B NFkB p65 nuclear translocation imaging;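 active = inhibition above about 30% together with a positive call from visual inspection of the well image, limit read from the data; inconclusive = inhibition above a set limit but visual check negative; inactive = inhibition not above a set limit, visual check negative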;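 also: nuclear over cytoplasmic p65 intensity ratio measured by imaging; 0% = IL-1B stimulated DMSO wells and 100% = unstimulated DMSO wells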
TNFa cytotox: toxic to HUVEC cells under TNF alpha stimulation | HUVEC TNFalpha-stimulated, Hoechst cell count, imaging | cell count reduction, % at 2 µM | 93,000 tested, 0.17% active | AID 848;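 active = cell count reduction exceeding the screen mean by over 5 SD, scaled to untreated wells per plate, cut at about 78% in these data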;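 also: cells counted after 24 h of TNF alpha exposure following the 1 h pretreatment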
VCAM1 TNFa inh: reduces TNF alpha induced VCAM1 expression in HUVEC; HUVEC TNFa-induced VCAM-1 immunofluorescence, high-content imaging; inhibition, % at 2 µM; 95,000 tested, 0.48% active; AID 802;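 active = inhibition above the batch mean plus 3 SD, with images confirmed as a hit by eye, cut at about 37% in these data; inconclusive = inhibition above that limit but hit not confirmed in images; inactive = inhibition not above that limit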;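 also: 0% = TNF-stimulated DMSO wells and 100% = unstimulated control wells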
Phagocyt inh: inhibitors of macrophage phagocytosis. 110,000 tested, 0.07% active. J774A.1 macrophage IgG-bead phagocytosis, imaging. inhibition, % at 5 µM;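 active = inhibition above the mean of the plate negative controls plus 5 SD, cut at about 13% in these data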;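 also: phagocytic index as fraction of beads internalized from green versus red external bead signal; plate controls were DMSO negative control for no effect and cytochalasin-D positive control for full effect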
* marks the source's active call; other numbers are inactive results; ? = inconclusive; . = no result shown. Rows were chosen to be rich in hits. Some 1.2% of all compounds tested hit in one or more screens of this group.

SMILES	HUVEC tox IL1B	IL1B NFkB pot	NFkB transloc inh	TNFa cytotox	VCAM1 TNFa inh	Phagocyt inh
O=c1c2c3c(sc2nc2sc(C4CC4)nn12)CCCC3	77.6*	-88.4	88.4*	-10.1	7.2	-1.1
CCOC(=O)c1c(NC(=O)CSC(=S)N2CCOCC2)sc(C)c1C	.	.	.	.	.	-4.2
O=C(Nc1ccccc1Cl)c1ccccc1Cc1ccccc1	.	.	.	.	.	-7.7
CCOC(=O)CN1C(=O)CN(c2ccc(C)cc2)C1=O	.	.	.	.	.	-6.0
COc1cc(/C=N/NC(=S)NCCN2CCOCC2)ccc1O	.	.	.	.	.	-6.3
COCc1nc2ccccc2n1CCCOc1ccccc1	-49.1	9.2	-9.2	-14.7	-62.1	1.9
CCN(CC)S(=O)(=O)c1ccc(NC(=O)C2c3ccccc3Oc3ccccc32)cc1	.	.	.	.	.	-8.7
CCOC(=O)c1c(NC(=O)COC)sc(C(C)=O)c1C	-22.6	0.1	-0.1	.	-8.3	-0.1
CCOC(=O)c1[nH]c2cc(OC)c(OC)cc2c1NC(=O)C(C)N1CCN(Cc2ccccc2)CC1 (stereo not drawn)	-2.9	-31.7	31.7*	-22.4	-7.7	-0.8
O=c1[nH]c2ccc(Cl)cc2c(-c2ccccc2)c1CN1CCOCC1	-2.8	112.9*	-112.9	-5.2	-1.0	.
CCOC(=O)NC(=O)c1cn(CCN(C)C)c(=O)[nH]c1=O	.	.	.	.	.	-2.3
O=C(NCCN1CCOCC1)c1c[nH]c2ccc(S(=O)(=O)N3CCOCC3)cc2c1=O	.	.	.	.	.	-4.1
COc1ccc2c(c1)C1(Nc3ccccc3-c3nc4ccccc4n31)C(=O)N2 (stereo not drawn)	70.9*	-16.0	16.0	2.9	-0.6	0.5
C=CCSc1nnc(-c2ccc(Cl)cc2Cl)o1	4.5	-10.3	10.3	-45.8	-2.4	4.0
COc1ccc(/C=C(\C#N)C(=O)OCC(=O)Nc2ccc(C(C)(C)C)cc2)cc1	.	.	.	.	.	-4.4
CC1=C(C(=O)Nc2ccc(C)cn2)C(c2cnn(C)c2)C2=C(CCCC2=O)N1 (stereo not drawn)	.	.	.	.	.	-5.7
O=C(O)c1c[nH]c2ccc(S(=O)(=O)N3CCOCC3)cc12	8.0	14.0	-14.0	-7.6	55.4*	2.3
CC1CCCC(C)N1CC(C)(C)NS(=O)(=O)c1ccc(Cl)cc1 (stereo not drawn)	0.7	-1.1	1.1	-20.7	-2.7	-0.3
CC1CC(C)(C)N2C(=O)C3(Nc4ccccc4S3)c3cccc1c32 (stereo not drawn)	14.2	-4.0	4.0	26.3	11.6	2.2
CN1CC=C2C(C#N)=C(N)C(C#N)(C#N)[C@H](c3cccc(Cl)c3)C2C1 (stereo partly drawn)	-41.7	-33.8	33.8*	-4.0	2.5	0.9
CC1CCCCC1NC(=O)c1nn(C)c(=O)c2ccccc12 (stereo not drawn)	-8.6	78.2*	-78.2	6.0	-2.1	.
Cc1ccc(C)c(NC2=NC3(CCCCC3)N=C(N)N2)c1	-41.4	-3.0	3.0	.	-5.8	.
CCOC(=O)C1=C(C)NC2=C(C(=O)c3ccccc32)C1c1ccc(O)cc1 (stereo not drawn)	.	.	.	.	.	4.9
COc1ccccc1OCC(=O)NCC1CCCCC1	93.5*	-95.7	95.7*	3.1	5.8	-0.7
CC(OC1=CC(=O)CCC1)C(=O)c1ccccc1 (stereo not drawn)	-12.8	-4.5	4.5	6.8	-4.4	187.1*
SMILES	HUVEC tox IL1B	IL1B NFkB pot	NFkB transloc inh	TNFa cytotox	VCAM1 TNFa inh	Phagocyt inh
Clc1ccc(OCc2nc(-c3ccccn3)no2)c(Br)c1	-14.3	-35.5	35.5*	-26.8	16.2	-0.5
O=C(CCN(CCO)Cc1ccccc1)Nc1ccc(Br)cc1	14.4	-3.8	3.8	-4.6	-18.2	0.8
CCCNC(=O)N[C@@H](Cc1ccccc1)C(=O)OC	-13.8	3.1	-3.1	-18.7	2.7	-1.8
CCOc1cc(S(=O)(=O)N2CCCCCC2)ccc1F	16.0	1.3	-1.3	9.6	32.0	-0.7
COCCn1c(SCC(=O)Nc2sccc2C(N)=O)nc2cc(Cl)ccc2c1=O	1.9	3.3	-3.3	3.6	16.6	2.5
Cc1ccc(NC(=O)c2ccccc2NS(=O)(=O)c2ccc(Cl)s2)cc1S(=O)(=O)N1CCOCC1	.	.	.	.	.	-0.9
COc1ccc(OC)c(C2C3=C(CCCC3=O)Nc3nnnn32)c1 (stereo not drawn)	.	.	.	.	.	-9.8
CCN(CC)S(=O)(=O)c1ccc(C2=NOC3(C2)N(C)c2ccccc2C3(C)C)cc1 (stereo not drawn)	.	.	.	.	.	-0.2
CC(C)c1nnc(SCC(=O)Nc2ccc3c(c2)OCO3)n1C	-8.9	-6.4	6.4	-19.6	16.9	.
COc1ccc(-c2[nH]c(-c3ccc(C(=O)O)cc3)nc2-c2ccccc2)cc1	10.9	-64.3	64.3*	-7.4	-25.0	.
O=C(NCC1OCCc2ccccc21)c1ccco1 (stereo not drawn)	-2.5	53.3*	-53.3	16.4	-1.6	3.3
O=C(CCNS(=O)(=O)c1cccs1)N1CCc2ccccc2C1	-3.5	-98.9	98.9*	5.4	-16.0	.
O=C(O)CCCC(=O)Nc1cccc(C(F)(F)F)c1	.	.	.	.	.	-1.9
N#C/C(=C/c1cc(Br)cs1)C(=O)NCC1CCCO1 (stereo not drawn)	88.4*	-97.2	97.2*	-15.8	-15.8	5.9
Cc1cccc(CS(=O)(=O)c2nnc([C@H](Cc3ccccc3)NC(=O)OC(C)(C)C)o2)c1	13.5	-8.4	8.4	23.3	58.0*	0.1
CC(C)(C)NC(=O)C(c1cccs1)N(CC1CCCO1)C(=O)Cn1nnc(-c2cccs2)n1 (stereo not drawn)	-8.2	47.6*	-47.6	2.0	22.7	-0.6
O=C(CNC(=O)c1ccccc1F)NCCOc1ccccc1Cl	.	.	.	.	.	-7.7
Cc1nc(S(=O)(=O)NC2CCCCC2)c(C#N)c(C)c1Cl	-13.6	20.2	-20.2	-22.1	10.3	.
Clc1ccc(-c2noc(CCCOc3ccccc3)n2)cc1	-10.5	-84.4	84.4*	-24.7	18.1	.
Cc1nc2ccccc2n1CCCOc1ccccc1	9.8	-7.9	7.9	88.0*	61.9*	.
Cc1cccc(NC(=S)NC2CC3CCCC(C2)N3Cc2cccs2)c1 (stereo not drawn)	1.2	33.0	-33.0	-2.1	12.7	.
O=C(CCC(=O)N(CC(=O)NC1CCCC1)C1CCCC1)Nc1ccccn1	6.1	127.4*	-127.4	-9.2	8.3	0.8
CCOc1cc(C)c(C(C)C)cc1S(=O)(=O)NCc1ccccn1	84.6*	-100.3	100.3*	5.7	0.0	-1.2
CCOCc1cn(CC(=O)c2ccc(Cl)cc2)c(C)nc1=N	81.4*	-5.2	5.2	-1.7	-1.6	-0.1
c1ccc(Cn2nnnc2C(c2ccccc2)N2CCN(c3nc4ccccc4s3)CC2)cc1 (stereo not drawn)	15.5	-6.6	6.6	-24.1	23.4	-0.7
SMILES	HUVEC tox IL1B	IL1B NFkB pot	NFkB transloc inh	TNFa cytotox	VCAM1 TNFa inh	Phagocyt inh
O=C(Nc1cc2c(oc1=O)CCCC2=O)c1ccc(Cl)cc1	20.3	1.7	-1.7	-4.5	8.8	.
CCC1CCCCN1C(=O)CSc1nnc(-c2ccc(Cl)s2)o1 (stereo not drawn)	87.2*	-4.7	4.7	-1.9	0.7	0.9
CCNCC(O)COCC(O)CNCC (stereo not drawn)	0.8	26.1	-26.1	77.6	62.1*	.
O=C(Nc1ccccc1)c1nnsc1S(=O)c1ccc(Cl)cc1 (stereo not drawn)	19.3	-12.3	12.3	4.1	43.1*	0.6
COC(=O)c1ccc2c(=O)n(CCCCCC(=O)NCc3ccc4c(c3)OCO4)c(=O)[nH]c2c1	89.8*	-24.7	24.7	-33.3	-12.8	3.1
CN(C)/C=C(/C#N)C(=O)c1cccc(Oc2ccc(C(C)(C)C)cc2)c1	-43.1	23.5	-23.5	-3.5	3.7	-1.0

Compound activity deposited in PubChem BioAssay by several laboratories.
